# About 940 (45%) of roughly 2,100 compounds were called active. Not shown: some 48% with an inconclusive outcome. Calls follow the shape of the dose curve; as a rule, active = well fitted inhibition curve with a large enough effect; inconclusive = small, poorly fitted or top-dose-only effect; inactive = no such curve, though single readings can be large or run the other way. So high a share suggests a set chosen from earlier hits. Some of the results follow.
# Assay: Confirmatory qHTS for Inhibitors of ATXN expression; also: nearly all actives have a fitted effect of over 65% in size
# Conditions: ATXN2-luciferase reporter cells, luminescence, 24 h; series mostly up to 11.5 µM
# Text: PI: Daniel Scoles Ph.D. University of Utah School of Medicine, Salt Lake City, Utah MLPCN Grant: NS073009 Spinocerebellar ataxia type 2 (SCA2) is a multisystem neurodegenerative disease caused by a dominantly acting mutation leading to expansion of a polyQ domain in the ataxin-2 protein (ATXN2). SCA2 patients develop progressive ataxia and later lose function in other neuronal systems. Prominent parkinsonian signs develop in some patients. Like many neurodegenerative disorders, no symptomatic or disease-modifying treatments are known. The primary objective of the proposed research is to identify compounds inhibiting ATXN2 expression and to test them for efficacy in SCA2 mouse models. We have developed a cell-based assay paired with an in vivo mouse model using identical luciferase expression constructs. This approach takes advantage of an ATXN2-luciferase transgene, with the luciferase gene flanked by the upstream and downstream portions of the ATXN2 gene. Here we describe a 5-7 dose quantitative high thoroughput screen (qHTS) for compounds lowering ATXN2 expression. We screened the NIH Molecular Libraries Small Molecule Repository (MLSMR) and NCGC's mechanistically annotated (MIPE) and drug repurposing (NPC) collections of compounds for lowering expression of an ATXN2-luciferase reporter in HEK-293 cells. The assay is a multiplexed cell viability assay to ensure target reduction in the absence of cytotoxicity. Secondary qHTS assays included a CMV-luciferase reporter expressed in HEK-293 cells as well as a biochemical assay using recombinant luciferase to detect inhibitors of the reporter enzyme. Compounds that inhibit ATXN2 expression but is not cytotoxic were selected for confirmatory and secondary screens.
# PROTOCOL TABLE (as described by Inglese J, Shamu CE and Guy RK. 2007) SEQUENCE No. (e.g., 1, 2, 3, etc.); PARAMETER (e.g., Cells, Incubation, Reagent, etc.); VALUE; DESCRIPTION. 1; Cells; 4 uL; white, solid bottom, 1536-well Greiner assay plate. 2; Incubation; 2 hr; 37 degree C in 5% humidified CO2. 3; Compounds; 23 nL; Kalypsis pintool (Wako USA) equipped with a 1536-well pin head. 4; Incubation; 24 hr; 37 degree C in 5% humidified CO2. 5; Reagent; 1 uL; Gly-Phe-7-Amino-4-trifluoromethylcoumarin. 6; Incubation; 30 min; 37 degree C in 5% humidified CO2. 7; Detection; Fluorescence; ViewLux plate reader (PerkinElmer). 8; Reagent; 3 uL; SteadyGlo luciferase solution (Promega). 9; Incubation; 5 min; room temperature. 10; Detection; Luminescence; ViewLux plate reader (PerkinElmer). NOTES (numbers refer to Sequence numbers above) 1. […] expressing ATXN2-luciferase reporter were suspended in phenol-red free DMEM and dispensed in assay plates using a Multidrop Combi dispenser (Thermo Fisher Scientific). Wells containing medium only were plated on each plate, and values were used to normalize (100% inhibition) in the luciferase and CellTiter-Fluor assays. 2. Assay plates were incubated. Evaporation was prevented by covering assay plates with metal lids containing holes to allow gas diffusion. 3. Compounds were added in a dose response manner with the final concentrations of 57, 11.4, 2.28, 0.46, 0.091, 0.018, 0.0037 uM. Vehicle-only plates, with DMSO being pin-transferred to columns 5-48, were inserted uniformly at the beginning and the end of each library to monitor and record any shifts in assay performance. 5. 125 uM Gly-Phe-7-Amino-4-trifluoromethylcoumarin (MP Biomedicals) working concentration was used at a final concentration of 25 uM. 7. To assess cell viability; the assay plates were read using the ViewLux high-throughput CCD imager (PerkinElmer), wherein single end-point fluorescence measurement was acquired (excitation 405/10; emission 540/25 nm). 8. Detection reagent SteadyGlo Luciferase (Promega) was added to the assay plate. 10. Luminescence is then measured on the ViewLux imager equipped with a clear emission filter using a 2 sec exposure. […]
# Potency is read from the fitted curve at half-maximal effect.
row,Compound,Potency
1,O=C1CCCC(O)=C1C=NCc1ccccc1,inactive
2,O=[N+]([O-])c1ccc(/C=N/N=C/c2ccc([N+](=O)[O-])o2)o1,6.31 µM (active)
3,O=c1cc(N2CCN(c3cccc(Cl)c3)CC2)[nH]c(=O)n1C1CCCCC1,0.355 µM (active)
4,O=[N+]([O-])c1ccc(NC(c2ccccc2)c2ccc3cccnc3c2O)cc1 (stereo unspecified),1.26 µM (active)
5,CSCc1nnc(NC(=O)c2ccc(S(=O)(=O)N3CCCCC3C)cc2)o1 (stereo unspecified),20 µM (active)
6,O=C(CN1C(=O)c2ccccc2S1(=O)=O)N1CCc2ccccc21,0.447 µM (active)
7,Cc1cc(NC(c2cccnc2)c2ccc3cccnc3c2O)no1 (stereo unspecified),2.82 µM (active)
8,CC(C)(C)c1cc(C(=O)N/N=C/c2ccc([N+](=O)[O-])s2)n[nH]1,5.01 µM (active)
9,CSc1nc(-c2ccc(Cl)cc2)nc(N)c1C#N,2.82 µM (active)
10,O=C(N/N=C/c1cc([N+](=O)[O-])ccc1O)c1cccc2cc[nH]c12,3.16 µM (active)
11,CC(=O)N1CCN(c2ccc(Oc3ccc([N+](=O)[O-])c(C(F)(F)F)c3)cc2)CC1,11.2 µM (active)
12,Cc1cccc(Nc2nc(N)nc(CCl)n2)c1C,inactive
13,Cc1ccc2c(Cl)cc(Cl)c(O)c2n1,5.62 µM (active)
14,O=C(COC(=O)c1cc([N+](=O)[O-])ccc1N1CCOCC1)Nc1ccc(Cl)cn1,6.31 µM (active)
15,O=C(CC1NCCc2ccccc21)Nc1ccc(Cl)cc1 (stereo unspecified),inactive
16,CN(Cc1cnc2nc(N)nc(N)c2n1)c1ccc(C(=O)NC(CCC(=O)O)C(=O)O)c2ccccc12 (stereo unspecified),0.1 µM (active)
17,O=C(c1cc(COc2cccc(C(F)(F)F)c2)on1)N1CCC(c2ccncc2)CC1,inactive
18,Cc1ccc2[nH]c(=O)c(CN(CCCN(C)C)C(=O)Nc3cccc(Cl)c3)cc2c1,22.4 µM (active)
19,O=C(CCCN1C(=O)S/C(=C\c2ccccc2)C1=O)NNC(=O)c1ccccc1O,2.24 µM (active)
20,CC(C)(C)c1cc[n+](C2=C([O-])c3ccccc3C(=O)/C2=N\S(=O)(=O)c2cccs2)cc1,1.12 µM (active)
21,COc1ccccc1C(=O)NNC(=S)NC(=O)c1ccco1,6.31 µM (active)
22,O=C(CN1c2cccc3cccc(c23)S1(=O)=O)NCc1ccc(Cl)cc1,inactive
23,COc1cc(/C=N/Nc2snc(SC)c2C#N)cc(OC)c1OC,3.16 µM (active)

row,Compound,Potency
1,COc1cccc(/C=N/NC(=O)c2cc(-c3ccccn3)nc3ccccc23)c1O,2.82 µM (active)
2,COc1cc(OC)c(OC)cc1/C=C1\CC(C)C/C(=C\c2cc(OC)c(OC)cc2OC)C1=O (stereo unspecified),14.1 µM (active)
3,CC1CCN(Cc2c(C(=O)N/N=C/c3ccccc3O)nnn2-c2nonc2N)CC1,1.78 µM (active)
4,O=[N+]([O-])c1cc(O)c2ncccc2c1,3.16 µM (active)
5,COc1ccc(Cn2cc3c(-c4ccc(F)cc4)nnc-3c3cc(OC)c(OC)cc32)cc1,1.78 µM (active)
6,CCc1cc2c(N3CCN(c4nnc(CC)s4)CC3)ncnc2s1,3.55 µM (active)
7,COc1cccc(-c2nc(N3CCN(C)CC3)c3ccccc3n2)c1O,3.16 µM (active)
8,COc1ccc(O)c(/C=N/NC(=O)CSc2nnc(C)n2-c2ccccc2)c1,2.82 µM (active)
9,COC(=O)C(Cc1ccc(O)cc1)NC(=O)C(C)Oc1ccccc1 (stereo unspecified),inactive
10,NS(=O)(=O)c1ccc(CCNc2nn3c(-c4cccc(OC(F)(F)F)c4)cnc3s2)cc1,3.55 µM (active)
11,CC(=O)Nc1cccc(-c2ccnc3c2CC(C)(C(=O)Nc2cccc(Oc4ccccc4)c2)O3)c1 (stereo unspecified),25.1 µM (active)
12,CCCC(=O)NC(c1ccco1)c1cc(Cl)c2cccnc2c1O (stereo unspecified),11.2 µM (active)
13,O=C(Nc1ccccc1Cl)N1CCCN(c2nc(-c3ccccc3)ns2)CC1,15.8 µM (active)
14,CC(CCc1ccccc1)NC(=O)c1ccc(C(=O)NC(C)CCc2ccccc2)cc1 (stereo unspecified),1.58 µM (active)
15,CCCOc1ccc(C(=O)C(CN2CCOCC2)c2ccccc2)cc1 (stereo unspecified),25.1 µM (active)
16,CCOc1ccc(CN(C)c2nc(-c3cccnc3)nc3ccccc23)cc1OC,25.1 µM (active)
17,Cc1cc(N/N=C/c2ccc(O)cc2O)nc(-n2nc(C)cc2C)n1,5.01 µM (active)
18,COc1ccc(-c2csc(NC(=O)C3CCN(c4ncnc5sc(C)c(C)c45)CC3)n2)cc1OC,3.98 µM (active)
19,CN(C)CCC(c1ccc(Br)cc1)c1ccccn1 (stereo unspecified),inactive
20,Cc1cc(O)c(C(C)C)cc1N=Cc1ccccc1[N+](=O)[O-],inactive
21,O=C(CN1C(=O)c2ccccc2S1(=O)=O)c1ccc(Cl)cc1Cl,0.891 µM (active)
22,Cc1cccc2sc(NNC(=O)c3ccc(S(=O)(=O)N4CC(C)CC(C)C4)cc3)nc12 (stereo unspecified),2 µM (active)
23,CC(Oc1ccc(Cl)cc1)C(=O)NNC(=S)NC(=O)c1ccco1 (stereo unspecified),14.1 µM (active)

row,Compound,Potency
1,Cc1nnc(N/N=C/c2ccccn2)[nH]c1=O,1.41 µM (active)
2,N=c1n(CCN2CCCCC2)c2ccccc2n1CC(O)c1ccc(Cl)c(Cl)c1 (stereo unspecified),15.8 µM (active)
3,NC(COCc1ccccc1)c1csc(Nc2ccc(C(F)(F)F)cn2)n1 (stereo unspecified),31.6 µM (active)
4,O=C(CSCC(=O)Nc1ccccc1)N/N=C/c1c(O)ccc2ccccc12,0.708 µM (active)
5,Cc1ccc(C(=O)N/C(=C/c2ccc(-c3ccc([N+](=O)[O-])cc3)o2)C(=O)NCCCN(C)C)cc1,25.1 µM (active)
6,O=C(Nc1ccc(N2CCN(C(=O)c3ccccc3)CC2)c(Cl)c1)c1ccc(Br)o1,2.51 µM (active)
7,COC(=O)c1ccc(N2CCOCC2)c(NC(=O)Nc2cccc(OC)c2)c1,inactive
8,CC(=NNC(=O)c1ccncc1)c1ccc2ccccc2c1O,1.12 µM (active)
9,O=C(CSC1=NNC(c2ccccn2)S1)Nc1ccc(C(F)(F)F)cc1 (stereo unspecified),28.2 µM (active)
10,O=C(OCCN1C(=O)c2cccc3c(N4CCOCC4)ccc(c23)C1=O)c1ccccc1Cl,5.01 µM (active)
11,Cc1nnc(-c2ccccc2)c(=O)n1/N=C/c1c(O)ccc2ccccc12,10 µM (active)
12,CCc1nnc(NC(=O)c2ccc(S(=O)(=O)N(C)Cc3ccccc3)cc2)o1,20 µM (active)
13,CN(C)c1cc[n+](CC(=O)c2ccc(-c3ccccc3)cc2)cc1,2.24 µM (active)
14,CCN(CC)c1ccc(/C=N/NC(=O)Cc2cccs2)c(O)c1,2.82 µM (active)
15,O=C(NC(Nc1ncc(S(=O)(=O)c2ccc([N+](=O)[O-])cc2)s1)(C(F)(F)F)C(F)(F)F)c1ccc(Cl)cc1,3.55 µM (active)
16,COc1cc(CC(=O)Nc2nc(-c3ccc(F)c(F)c3)cs2)cc(OC)c1OC,3.98 µM (active)
17,O=C(Oc1c(CN2CCOCC2)cc(Cl)c2cccnc12)c1cccs1,11.2 µM (active)
18,O=C(Nc1ccc(CN2CCCCC2)cc1)Nc1ccc(Br)cc1Cl,25.1 µM (active)
19,COc1ccc(F)cc1-c1cc(NC=O)c2ncc(-c3cccc(C(=O)N(C)C)c3)n2c1,3.55 µM (active)
20,C/C(=N\NC(=O)c1cc(-c2cccnc2)nc2ccccc12)c1ccc(O)cc1O,2.51 µM (active)
21,CCNc1ccc(Br)cc(C(=O)/C=C/c2ccccc2Cl)c1=O,inactive
22,O=C(/C=C/c1ccccc1)NC(=S)NNC(=O)c1cnccn1,7.94 µM (active)
23,CCCCOc1ccc(CSC(=N)N)cc1Cl,25.1 µM (active)

row,Compound,Potency
1,CCOc1ccc(/C=N/NC(=O)C(O)c2ccccc2)c(O)c1 (stereo unspecified),3.16 µM (active)
2,CCCCC(=O)N(CCOC)c1nnc(-c2ccccc2C)s1,inactive
3,COc1ccccc1/C=C\C(=O)NCC(=O)N/N=C/c1cccc(OC)c1O,12.6 µM (active)
4,O=C(NN=C(c1ccccc1)c1ccccn1)c1ccccc1,2.24 µM (active)
5,Cc1ccccc1C(=O)N1CCN(c2ccc(NC(=O)c3ccco3)cc2Cl)CC1,17.8 µM (active)
6,O=C(Nc1ccccc1C(=O)Nc1nnc(C(F)(F)F)s1)c1ccccc1,1.78 µM (active)
7,Nc1c(C(=O)NCc2ccc(F)cc2)c2nc3ccccc3nc2n1CCCN1CCOCC1,3.16 µM (active)
8,C(=NN1CCCCCC1)c1ccc2ccccc2n1,inactive
9,CCN(CC)C(=O)C1=C(C)N(CCC2=CCCCC2)C(=O)C(CC(=O)NC(c2ccccc2)c2ccccc2)C1 (stereo unspecified),inactive
10,Cc1cccc(OCCn2cc(/C=N/NC(=O)c3ccncc3)c3ccccc32)c1,inactive
11,c1ccc(Cn2c(-c3ccccc3)c[n+]3c2SCCC3)cc1,inactive
12,N=c1c2c(n(Cc3ccc(Br)cc3)c3c1CCC3)CCCC2,1.12 µM (active)
13,O=C(CNC(=O)c1ccc2c(c1)OCO2)N/N=C/c1cc(Br)ccc1O,3.55 µM (active)
14,O=C(CSc1nnc(-c2ccc(Br)cc2)o1)Nc1cccc(C(=O)O)c1,3.16 µM (active)
15,CN(Cc1cnc2nc(N)nc(N)c2n1)c1ccc(C(=O)N[C@@H](CCC(=O)O)C(=O)O)cc1,0.398 µM (active)
16,Cc1c(C(=O)Nc2nonc2-c2ccc(F)cc2)oc2ccc(F)cc12,25.1 µM (active)
17,COc1ccc(/C=N/NC(=O)c2cccc([N+](=O)[O-])c2)c2ccccc12,3.16 µM (active)
18,Cc1[nH]n(-c2cccc3ccccc23)c(=O)c1/C=N/NC(=O)c1cccc([N+](=O)[O-])c1,7.94 µM (active)
19,CC(C)(C)c1nnc(N/N=C/c2ccccc2O)n(N)c1=O,0.891 µM (active)
20,CCc1ccc(N2CC(C(=O)N/N=C/c3cc([N+](=O)[O-])ccc3O)CC2=O)cc1 (stereo unspecified),25.1 µM (active)
21,CN(C)CCNc1ncnc2c1sc1nc(N3CCOCC3)c3c(c12)CC(C)(C)SC3,15.8 µM (active)
22,O=C(Nc1nc(-c2ccccc2)cs1)c1ccccc1NS(=O)(=O)c1ccc(F)cc1,2 µM (active)
